The text below walks through data of PubChem BioAssay (NCATS).

Structures are written as SMILES. Values joined by “and” are separate entries in the source; they are usually repeats but may differ in a detail not shown here. Identical values can stand only once. Records with an inconclusive call do not appear. A call without a number means that no potency is given here. Active and inactive are the calls of the source. Unless noted, calls come from the whole dose curve; as a rule, active = well fitted curve in the direction sought with a large enough effect; inconclusive = small, poorly fitted or top-dose-only effect, or another doubt; inactive = no such curve, though single readings can be large; an effect the other way counts as inactive or inconclusive.

The target of experiment [1] is Ubiquitin carboxyl-terminal hydrolase 1 (Homo sapiens) (UniProt O94782). Briefly: Inhibitors of USP1/UAF1: Pilot qHTS (AID 504865). Note: nearly all actives have a fitted effect of over 35% in size. Note: potency is the fitted concentration of half-maximal effect. The gist of the method:
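Enzyme-free wells gave the negative control, while test wells held 1nM USP1/UAF1 preincubated with compound for 15 min at room temperature. Ub-Rho at 150nM final started the reaction, and fluorescence at 480/540 nm was recorded kinetically.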

Experiment [2] can be described thus: ZIKV-mCherry secondary qHTS for Zika virus inhibitors (AID 1347158). Note: top concentration of the series differs between compounds. In outline: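 Percent infection is the share of Hoechst-identified Vero nuclei with mCherry signal above 450 RFU (3 SD over negative controls). Cells were infected with recombinant ZIKV-mCherry at MOI 1 after compound addition and imaged 48–72 h later.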
Background: Quantitative high-throughput screening tests each substance at several concentrations.

Experiment [3] has as its target Cytochrome P450 3A4 (Homo sapiens) (UniProt P08684). Briefly: qHTS Assay for Activators of Cytochrome P450 3A4 (AID 885). Note: nearly all actives have a fitted effect of over 65% in size. In outline: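 Human CYP3A4 dealkylates Luciferin-PPXE to luciferin, which luciferase detection converts to light. Substrate was at its KM (25uM), buffer 200mM KPO4, reaction 60 min at RT.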
The target in experiment [4] is Mitogen-activated protein kinase 10 (Mus musculus) (UniProt Q61831). The experiment in a line: JNK3 AlphaScreen Assay (AID 530; active = well fitted curve in either direction with a large enough effect, not every such curve was filed as active;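 note: kinase came from lysate of stimulated human HepG2 cells; signal reports phosphorylation of biotinylated GST-cJun 1-79 at Ser73 with 10 µM ATP; series mostly up to about 57 µM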). The gist of the method:
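Phosphorylation of biotinylated GST-cJun(1-79) at Ser73 is measured by AlphaScreen proximity luminescence. Enzyme is JNK3 in HepG2 lysates activated with interleukin-1beta and tumor necrosis factor alpha; ATP is 10 uM final.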
(In general: Alpha assays give light when donor and acceptor beads are brought close together.)

In experiment [5] the target is 3',5'-cyclic-AMP phosphodiesterase 4B (Homo sapiens) (UniProt Q07343). Briefly: qHTS Assay for Inhibitors of PDE-IV (AID 607; active = well fitted activation curve with a large enough effect in the main read-out, with a control signal flat, not every such curve was filed as active). The gist of the method: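 HEK293 ACTOne cells with CNG channel (1000/well), endogenous PDE4; membrane potential dye, compounds up to 22.9 uM final. Fluorescence Ex 535/Em 590; RO 20-1724 (100 uM final) as reference.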
Sequence of 3',5'-cyclic-AMP phosphodiesterase 4B (Homo sapiens) (Q07343 whole entry, looked up): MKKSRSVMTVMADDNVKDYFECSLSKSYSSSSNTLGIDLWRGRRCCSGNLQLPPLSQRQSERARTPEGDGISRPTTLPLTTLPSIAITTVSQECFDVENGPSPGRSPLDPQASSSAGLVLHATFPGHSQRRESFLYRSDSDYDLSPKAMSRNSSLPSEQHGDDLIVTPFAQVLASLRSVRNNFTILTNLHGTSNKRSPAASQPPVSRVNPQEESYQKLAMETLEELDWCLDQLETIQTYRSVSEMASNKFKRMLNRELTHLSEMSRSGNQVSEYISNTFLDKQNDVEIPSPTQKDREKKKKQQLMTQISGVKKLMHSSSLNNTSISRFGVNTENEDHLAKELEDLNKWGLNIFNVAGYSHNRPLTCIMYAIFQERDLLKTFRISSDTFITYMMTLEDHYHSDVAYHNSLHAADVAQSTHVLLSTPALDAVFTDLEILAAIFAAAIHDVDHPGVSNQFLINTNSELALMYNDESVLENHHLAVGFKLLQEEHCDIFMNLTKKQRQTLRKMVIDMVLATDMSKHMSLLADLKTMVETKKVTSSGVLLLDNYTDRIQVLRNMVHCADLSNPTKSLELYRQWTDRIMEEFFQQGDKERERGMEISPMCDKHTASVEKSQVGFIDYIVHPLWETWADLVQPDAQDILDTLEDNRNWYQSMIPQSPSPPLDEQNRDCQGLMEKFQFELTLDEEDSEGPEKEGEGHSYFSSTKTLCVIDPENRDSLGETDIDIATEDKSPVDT
For experiment [6], the target named is Cytochrome P450 3A4 (Homo sapiens) (UniProt P08684). The experiment in a line: qHTS Assay for Inhibitors and Substrates of Cytochrome P450 3A4 (AID 884). Note: nearly all actives have a fitted effect of over 50% in size. Note: potency is the fitted concentration of half-maximal effect. The gist of the method:
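Luminescent readout of luciferin produced by CYP3A4 (20 nM) dealkylation of Luciferin-PPXE, 25 uM (its KM). NADPH-driven reaction ran 60 min at RT after 10 min compound preincubation; data scaled to 57 uM ketoconazole as 100% inhibition.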

For experiment [7], the target named is Cytochrome P450 1A2 (Homo sapiens) (UniProt P05177). The experiment in a line: p450-cyp1a2 (AID 410; calls by dose curve; note: potency is the fitted concentration of half-maximal effect). In outline:
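Luminescent demethylation readout: Luciferin-ME (100uM, equal to Km) turned over by 20nM CYP1A2 for 60 min at room temperature after NADPH regeneration addition, following 10 min compound preincubation. Normalization used 57 uM furafylline as full inhibition.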

Sequence of Ubiquitin carboxyl-terminal hydrolase 1 (Homo sapiens) (O94782 whole entry, looked up): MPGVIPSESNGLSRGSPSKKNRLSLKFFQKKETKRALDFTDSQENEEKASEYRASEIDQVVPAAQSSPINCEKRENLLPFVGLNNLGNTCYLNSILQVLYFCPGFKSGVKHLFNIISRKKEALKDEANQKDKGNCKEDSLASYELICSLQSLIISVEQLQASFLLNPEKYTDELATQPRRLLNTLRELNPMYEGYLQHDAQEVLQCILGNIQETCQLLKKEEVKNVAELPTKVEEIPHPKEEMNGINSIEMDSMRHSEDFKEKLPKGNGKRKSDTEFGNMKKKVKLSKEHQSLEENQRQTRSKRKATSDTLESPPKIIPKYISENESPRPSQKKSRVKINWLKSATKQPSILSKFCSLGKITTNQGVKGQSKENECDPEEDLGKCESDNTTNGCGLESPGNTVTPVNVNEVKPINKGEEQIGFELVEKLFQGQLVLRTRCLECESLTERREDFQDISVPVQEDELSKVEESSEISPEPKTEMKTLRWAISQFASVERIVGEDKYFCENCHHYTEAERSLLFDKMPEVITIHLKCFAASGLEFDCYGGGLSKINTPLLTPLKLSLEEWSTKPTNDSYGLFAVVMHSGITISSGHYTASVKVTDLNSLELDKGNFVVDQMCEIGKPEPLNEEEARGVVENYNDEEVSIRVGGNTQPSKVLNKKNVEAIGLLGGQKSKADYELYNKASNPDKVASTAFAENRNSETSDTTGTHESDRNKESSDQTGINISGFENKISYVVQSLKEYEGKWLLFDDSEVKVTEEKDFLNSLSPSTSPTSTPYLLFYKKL
Sequence of Cytochrome P450 3A4 (Homo sapiens) (P08684 whole entry, looked up): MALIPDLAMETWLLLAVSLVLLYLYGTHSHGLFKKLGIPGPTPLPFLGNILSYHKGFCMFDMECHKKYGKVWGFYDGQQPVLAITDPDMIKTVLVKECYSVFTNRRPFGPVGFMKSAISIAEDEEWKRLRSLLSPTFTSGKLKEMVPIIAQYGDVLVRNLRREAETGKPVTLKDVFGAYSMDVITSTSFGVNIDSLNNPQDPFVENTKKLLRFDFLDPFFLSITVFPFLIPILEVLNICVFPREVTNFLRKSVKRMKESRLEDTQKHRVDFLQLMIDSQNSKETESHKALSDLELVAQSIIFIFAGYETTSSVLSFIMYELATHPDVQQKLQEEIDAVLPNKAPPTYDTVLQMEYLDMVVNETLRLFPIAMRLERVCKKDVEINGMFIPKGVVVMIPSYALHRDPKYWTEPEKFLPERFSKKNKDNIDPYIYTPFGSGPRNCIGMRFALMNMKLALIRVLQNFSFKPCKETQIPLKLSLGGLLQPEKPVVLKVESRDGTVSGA
Sequence of Cytochrome P450 1A2 (Homo sapiens) (P05177 whole entry, looked up): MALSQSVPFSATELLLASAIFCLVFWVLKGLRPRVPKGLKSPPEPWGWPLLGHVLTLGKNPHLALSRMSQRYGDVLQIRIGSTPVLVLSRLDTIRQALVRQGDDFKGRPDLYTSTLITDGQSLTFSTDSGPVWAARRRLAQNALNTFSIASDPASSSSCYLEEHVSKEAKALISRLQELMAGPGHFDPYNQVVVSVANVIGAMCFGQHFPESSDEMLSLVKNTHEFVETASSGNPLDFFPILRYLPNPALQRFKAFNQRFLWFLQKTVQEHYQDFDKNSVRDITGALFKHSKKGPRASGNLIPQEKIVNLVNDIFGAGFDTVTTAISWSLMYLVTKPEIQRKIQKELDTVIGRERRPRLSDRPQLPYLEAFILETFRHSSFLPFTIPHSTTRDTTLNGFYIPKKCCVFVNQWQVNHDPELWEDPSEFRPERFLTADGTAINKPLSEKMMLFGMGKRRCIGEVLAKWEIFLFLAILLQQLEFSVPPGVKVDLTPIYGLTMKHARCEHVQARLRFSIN

On to `CC(=O)[C@H]1CC[C@H]2C3CC=C4C[C@@H](O)CC[C@]4(C)C3CC[C@]12C` (stereo partly specified), for which the Potency entry in experiment [1] was “inactive”.

With `c1cc2c3c(c1)c1c(n3CCNC2)CCCC1`, the Potency entry in experiment [1] was “inactive”.

As to `Cc1ccc(-c2cc(C(F)(F)F)c(C#N)c(SCC(=O)O)n2)cc1`, the Potency result in experiment [2] was “inactive”.

As for `CCCCCCCC/C=C\CCCCCCCC(=O)N[C@@H](CO)Cc1ccc(O)cc1`, the Potency entry in experiment [3] is “inactive”. For the same compound, in experiment [1], the Potency was 22.4 µM (active).

Regarding `O=C1c2ccc(O)c(O)c2C(=O)c2c(O)ccc(O)c21`, in experiment [1], the Potency was 79.4 µM (active). The Potency result in experiment [2] was “inactive”.

`O=C(OC1Cc2c(O)cc(O)cc2OC1c1cc(O)c(=O)c2c(O)c(O)cc(C3Oc4cc(O)cc(O)c4CC3OC(=O)c3cc(O)c(O)c(O)c3)c2c1)c1cc(O)c(O)c(O)c1` (stereo unspecified): the Potency entry in experiment [2] was “inactive”.

For the compound `CCCCCCCCCCCCCCCCCCc1ccc(C(=O)/C=C\C(=O)O)cc1`, the Potency entry in experiment [4] is “inactive”.

As to `C[C@@]12CC[C@@H]3c4ccc(O)cc4C[C@H](CCCCCCCCCS(=O)CCCC(F)(F)C(F)(F)F)[C@H]3[C@@H]1CC[C@@H]2O` (stereo partly specified), the Potency entry in experiment [4] and in experiment [5] was “inactive” throughout.

As for `N[C@H](C(=O)O)[C@@H]1[C@@H](C(=O)O)C1(F)F`, the Potency entry in experiment [4] and in experiment [1] was “inactive” in each case.

For `CCCCCS(=O)(=O)CCCCCCCCCCn1c(-c2ccc(O)cc2)c(C)c2cc(O)ccc21`, the Potency in experiment [6] is 0.631 µM (active). The Potency entry in experiment [3] is “inactive”.

Regarding `COc1cc(-c2ccc(N=Nc3ccc4c(S(=O)(=O)O)cc(S(=O)(=O)O)c(N)c4c3O)c(OC)c2)ccc1N=Nc1ccc2c(S(=O)(=O)O)cc(S(=O)(=O)O)c(N)c2c1O`, the Potency in experiment [7] was 12.6 µM (active) and 20 µM (active); in experiment [6], 15.8 µM (active); in experiment [1], 17.8 µM (active) and 8.91 µM (active). The Potency result in experiment [5], in experiment [3] and in experiment [2] was “inactive” in each case.

As to `CC(C)Oc1ccc2c(=O)c3cc(C(=O)O)ccc3oc2c1`, the Potency result in experiment [4] and in experiment [5] was “inactive” throughout.

On to `CCN(CC)CCCCC1CCN(CC(=O)N2c3ccccc3C(=O)Nc3cccnc32)CC1`, for which the Potency result in experiment [6] was “inactive”.

With `O=C(Nc1cccc(C(=O)OCc2cc(=O)n3nc(C4CC4)sc3n2)c1)c1cccc(Cl)c1`, the Potency entry in experiment [2] was “inactive”.

Consider `CCCCCN=c1ccn(Cc2ccccc2)c2ccccc12`, for which, in experiment [3], the Potency entry was “inactive”.

For `Cc1c(C(=O)NN2CCCCC2)nn(-c2ccc(Cl)cc2Cl)c1-c1ccc(I)cc1`, the Potency entry in experiment [1] was “inactive”.

Consider `CC(C)Oc1cccc(-n2c(CCc3c[nH]c4ccc(Br)cc34)nc3ccccc3c2=O)c1`, for which the Potency result in experiment [4] and in experiment [3] was “inactive” in each case. The Potency in experiment [6] is 3.98 µM (active).

In the case of `CNc1ncnc2c1ncn2[C@H]1C[C@H](OP(=O)(O)O)[C@H](COP(=O)(O)O)O1`, the Potency result in experiment [1] was “inactive”.

Regarding `COc1ccccc1CC(=N)N1C[C@@H]2C(=O)CCC(c3ccccc3)(c3ccccc3)[C@@H]2C1`, the Potency result in experiment [4] and in experiment [3] was “inactive” throughout. Moreover, in experiment [6], the Potency was 3.16 µM (active).

As to `CCN(Cc1cccc(S(=O)(=O)O)c1)c1ccc(C(=C2C=CC(=[N+](CC)Cc3cccc(S(=O)(=O)O)c3)C=C2)c2ccc(O)cc2S(=O)(=O)O)cc1`, the Potency result in experiment [2] was “inactive”.

Turning to `CC(C)(C)c1ccc(S(=O)(=O)c2cnc(SCC(=O)Nc3ccc4c(c3)OCCO4)[nH]c2=O)cc1`, the Potency result in experiment [2] was “inactive”.

Consider `COc1cc2c(cc1OC)-c1cc3nc4ccccc4nc3n1C(C)(C)C2`, for which the Potency entry in experiment [5] was “inactive”.

Consider `COc1ccccc1N1CCN(C[C@@H](C(=O)NC(C)(C)C)c2ccccc2)CC1`, for which the Potency result in experiment [1] is “inactive”.

Consider `C[C@@H]1CNCCN1S(=O)(=O)c1cccc2cnccc12`, for which the Potency result in experiment [4] and in experiment [5] was “inactive” each time.

As to `CNC(=O)[C@H]1O[C@H](n2cnc3c(NCc4cccc(I)c4)nc(Cl)nc32)[C@@H](O)[C@@H]1O`, the Potency result in experiment [5] was “inactive”.
